Laboratory results as given in PubChem BioAssay (NCI).
This is part of a sample that, as a whole, favours compounds with a hit. Of some 83,000 tested, about 20% had one in any assay.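 Compound tested at a single concentration for 48 hours in 96-well plates; a percent growth value below 10 was scored as active.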 Unmarked numbers belong to inactive results. Active and inactive are the calls of the source.

Key:
Experiment in all cases: NCI-60 one-dose screen, 48 h (100 = growth as untreated, 0 = no growth, -100 = all killed)
Details in all cases: 10 µM unless noted
HCT-15 colon = test system: HCT-15 colon
HT29 colon = test system: HT29 colon
SNB-75 CNS = test system: SNB-75 CNS
SNB-19 CNS = test system: SNB-19 CNS
U251 CNS = test system: U251 CNS
PC-3 prostate = test system: PC-3 prostate
SK-MEL-5 melanoma = test system: SK-MEL-5 melanoma
UACC-62 melanoma = test system: UACC-62 melanoma
LOX IMVI melanoma = test system: LOX IMVI melanoma
SK-MEL-28 melanoma = test system: SK-MEL-28 melanoma

Row | Structure (SMILES) | growth (HCT-15 colon) | growth (HT29 colon) | growth (SNB-75 CNS) | growth (SNB-19 CNS) | growth (U251 CNS) | growth (PC-3 prostate) | growth (SK-MEL-5 melanoma) | growth (UACC-62 melanoma) | growth (LOX IMVI melanoma) | growth (SK-MEL-28 melanoma)
1 | Cn1cc(-c2nnc(N)nc2-c2c[nH]c3ccc(F)cc23)c2cc(Br)ccc21 | 16.9% | 3.17% (active) | 0.251% (active) | 25.6% | 17.5% | 22.6% | 4.51% (active) | 30.3% | 29% | 60.4%
2 | Cc1ccc2c(n1)C(=O)C(Cl)=C(Nc1ccc(C(C)C)cc1)C2=O | -60.1% (active) | 102% | 109% | 75.4% | 70.2% | 54% | 37.3% | 86.3% | -66.3% (active) | 6.95% (active)
3 | Cn1cc(C2=C(c3coc4cc(Br)ccc34)C(=O)NC2=O)c2ccccc21 | 37.3% | 51.7% | 10.5% | 90.7% | 83.7% | 69.3% | 89.6% | 60.1% | 69.2% | 88.6%
4 | CCCCSC1=C(Cl)CN(c2ccccc2)C1=O | 101% | 114% | 105% | 101% | 99.6% | 103% | 101% | 95.7% | 36.4% | 101%
5 | COc1ccc(/C=N/NC(=O)CSc2nc(-c3cnccn3)cc(-c3cccs3)c2C#N)cc1 | 87.3% | 8.86% (active) | 77.3% | 57.8% | 68.1% | 72.9% | 72.5% | 59.4% | 45.7% | 77%
6 | N#Cc1c(-c2ccc(F)cc2)cc(-c2c[nH]c3ccccc23)nc1-c1c[nH]c2ccccc12 | 99.6% | 110% | 98.6% | 102% | 94.9% | 103% | 100% | 98.3% | 107% | 107%
7 | Nc1cc(C(=O)N/N=C\c2ccc(OC(F)F)c(OC3CCCC3)c2)nn1CC(O)c1ccccc1 (stereo not given) | 99.1% | 98.2% | 84.1% | 96.4% | 94.7% | 80.7% | 97.1% | 89.4% | 99.1% | 115%
8 | CCC(=C(c1ccc(OCCN(C)C)cc1)c1ccc(OCCN(C)C)cc1)c1ccc(Cl)cc1 | -74.8% (active) | -38.9% (active) | 17.7% | -39.8% (active) | -64.5% (active) | -12.1% (active) | -95.8% (active) | -73.6% (active) | -98.1% (active) | -83.3% (active)
9 | Cc1ccc(CSC2=C(Cl)CN(c3ccc(Cl)cc3)C2=O)cc1 | 99.2% | 116% | 103% | 93.5% | 101% | 107% | 99.8% | 94.7% | 33.9% | 104%
10 | CCc1nnc(NC(=O)c2cc(-c3ccc(Cl)cc3Cl)oc2C)s1 | 70.5% | 89.7% | 94% | 79.7% | 29.5% | 82.7% | 97.8% | 73.2% | 74.4% | 102%
11 | CCCCCc1ccc(S(=O)(=O)Nc2cc(-c3csc(N)n3)ccc2OC)cc1 | 81.8% | 114% | 103% | 91.3% | 95.8% | 90.8% | 84.8% | 75.9% | 107% | 111%
12 | COc1cc(-c2nc(-c3ccccc3)[nH]c2-c2ccnc(NCCCNS(=O)(=O)c3ccc(C)cc3)n2)ccc1F | 62.9% | 69.5% | 105% | 104% | 88.6% | 55% | 84.4% | 97.5% | 83.4% | 101%
13 | CC(=O)N(O)CCCCCNC(=O)CCC(=O)N(O)CCCCCNC(=O)CCC(=O)N(O)CCCCCN(CCCCCCCCCC[P+](c1ccccc1)(c1ccccc1)c1ccccc1)CCCCCCCCCC[P+](c1ccccc1)(c1ccccc1)c1ccccc1 | 51.1% | 5.49% (active) | -11% (active) | 17.2% | 6.66% (active) | 19.6% | -45.9% (active) | -10.6% (active) | -15% (active) | 13.4%
14 | Cn1cc(-c2cc3ncnc(Nc4ccc(CC(=O)Nc5nc(C(C)(C)C)cs5)cc4)c3s2)cn1 | 26.6% | 49.9% | 50.9% | 94.5% | 66% | 41.4% | 53% | 40.3% | 26.3% | 68.9%
15 | COc1cc2oc(-c3cccc(NC(=O)c4cccc([N+](=O)[O-])c4)c3)cc(=O)c2c(OC)c1OC | 56% | 66.4% | -13.5% (active) | 53.6% | 41.9% | 50.2% | 55% | 51% | 33.4% | 88.1%
16 | CC(C)(C)Nc1nc2c(OCCc3ccccc3)cccn2c1-c1cccc(Oc2ccccc2)c1 | 6.6% (active) | 6.41% (active) | 43.5% | 24.5% | 13.5% | 17.5% | -75% (active) | 15% | 3.93% (active) | 34%
17 | Brc1cccc(-c2cc(-c3ccc4c(c3)OC=CO4)[nH]n2)c1 | 21.1% | 14% | 27.5% | 48.6% | 29% | 54.1% | 22.8% | 52.2% | 45.6% | 50%
18 | COc1ccc(OC)c(NC(=O)CCCCCCNC(=O)C(O)(O)C(F)(F)F)c1 | 59.4% | 23.6% | 56.1% | 63.5% | 41.8% | 51.4% | 16.6% | 13% | 32.3% | 35.6%
19 | COc1ccc([C@H]2C(=O)N(c3cc(OC)c(OC)c(OC)c3)[C@@H]2c2ccc(OC)c(O)c2)cc1 | 9.51% (active) | -3.08% (active) | 40.2% | 28.3% | 15.7% | 20.9% | -23% (active) | 33.1% | 13.1% | 63.7%
20 | COc1ccc(/C=N/NC(=O)c2c(N)nn(C)c2Nc2ccccc2)cc1Oc1ccccc1 | 87.7% | 110% | 88.2% | 88.4% | 93.6% | 74.9% | 93.8% | 83.8% | 95.3% | 102%
21 | N/C(=N\C(N)=N\c1nc2ccccc2s1)c1ccc(Cl)cc1 | 37.1% | 98.4% | 99.1% | 84% | 26.8% | 43.9% | 99.7% | 81.9% | 20.8% | 95.5%
22 | CC(=O)N1N=C(c2cc3ccccc3oc2=O)CC1c1cn(-c2ccccc2)nc1-c1ccc(C)cc1 (stereo not given) | 103% | 108% | 90.7% | 96% | 104% | 93% | 101% | 95.2% | 95.7% | 106%
23 | CC/C(=C(/c1ccc(Cl)cc1)c1ccc(OCCN)cc1)c1ccccc1 | 55.7% | 79.9% | 110% | 99.8% | 92.6% | 103% | 99.1% | 107% | 27.8% | 108%
24 | C/C(=N\NC(N)=S)c1nnn(-c2ccc([N+](=O)[O-])cc2)c1C | 86.9% | 104% | 87.3% | 95.6% | 98.1% | 90.8% | 100% | 98.4% | 94.9% | 104%
25 | CCN(CC)c1ccc(/C=N/NC(=O)c2ccc(NS(C)(=O)=O)cc2)cc1 | 20.4% | 32.1% | 73.3% | 39.2% | 31.1% | 37.2% | 4.46% (active) | 12.3% | 9.94% (active) | 23.8%
26 | Cc1ccc(-c2nc(SCC(=O)c3ccccc3)nc(Nc3ccc(S(N)(=O)=O)cc3)c2C#N)cc1 | 72.1% | 92.3% | 80% | 77.3% | 47.4% | 92.6% | 75.5% | 80.3% | 15.4% | 81.1%
